# For some assays here: Entries with a potency or affinity are not part of this list.
# How the values were obtained:
# Design in all cases: scale not given: direction of the effect not stated beside the values
# [1] = target: Protein translocase subunit SecA (Escherichia coli (strain K12)) (UniProt P10408); assay: Assay to Identify E. coli SecA ATPase Inhibitors; format: functional; details: 30 µM
# [2] = target: T1, Ubiquitin-activating enzyme e1, putative (Leishmania donovani (strain BPK282A1)) (UniProt E9BSI1); assay: Leishmania donovani Ubiquitin Activating Enzyme (LdE1); format: functional; details: 30 µM
# T1 sequence (whole entry): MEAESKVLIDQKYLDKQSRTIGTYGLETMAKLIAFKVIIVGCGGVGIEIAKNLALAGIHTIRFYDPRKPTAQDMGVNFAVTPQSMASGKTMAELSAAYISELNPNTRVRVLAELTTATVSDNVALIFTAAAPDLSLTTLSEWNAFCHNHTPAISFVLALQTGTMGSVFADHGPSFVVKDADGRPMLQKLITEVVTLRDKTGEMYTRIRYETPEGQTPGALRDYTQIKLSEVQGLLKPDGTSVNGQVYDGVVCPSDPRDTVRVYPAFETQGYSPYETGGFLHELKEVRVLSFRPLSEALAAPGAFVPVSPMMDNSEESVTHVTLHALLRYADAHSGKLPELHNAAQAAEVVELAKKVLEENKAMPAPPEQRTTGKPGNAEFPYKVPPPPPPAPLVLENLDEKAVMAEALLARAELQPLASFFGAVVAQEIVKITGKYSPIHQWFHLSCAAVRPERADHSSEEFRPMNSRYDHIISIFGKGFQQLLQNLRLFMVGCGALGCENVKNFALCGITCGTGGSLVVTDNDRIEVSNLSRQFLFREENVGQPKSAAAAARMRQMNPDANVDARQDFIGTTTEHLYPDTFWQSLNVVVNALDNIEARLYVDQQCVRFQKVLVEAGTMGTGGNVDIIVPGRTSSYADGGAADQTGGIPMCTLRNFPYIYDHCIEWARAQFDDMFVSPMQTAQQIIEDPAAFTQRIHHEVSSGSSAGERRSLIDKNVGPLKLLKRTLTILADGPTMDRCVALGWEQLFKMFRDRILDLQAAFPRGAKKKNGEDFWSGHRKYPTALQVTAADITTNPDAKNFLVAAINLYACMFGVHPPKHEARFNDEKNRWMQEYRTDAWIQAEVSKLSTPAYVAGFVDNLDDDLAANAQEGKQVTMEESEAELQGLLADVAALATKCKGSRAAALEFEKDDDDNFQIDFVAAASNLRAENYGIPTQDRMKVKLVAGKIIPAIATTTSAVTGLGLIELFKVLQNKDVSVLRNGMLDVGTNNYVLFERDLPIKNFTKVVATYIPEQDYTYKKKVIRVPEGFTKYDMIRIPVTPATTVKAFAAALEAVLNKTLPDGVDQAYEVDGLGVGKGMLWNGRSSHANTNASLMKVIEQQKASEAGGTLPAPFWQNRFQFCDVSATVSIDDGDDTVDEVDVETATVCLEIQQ
# [3] = target: AMP-activated protein kinase, AMPK (Homo sapiens) (UniProt P54646+O43741+P54619+Q9UGJ0+Q9Y478+Q13131+Q9UGI9); assay: AMP-dependent Kinase enzyme assay. An in vitro enzyme assay that detects ADP turnover that is directly proportional to AMPK activity. This uses naive AMPK that is activated during the assay with MK-8722; format: functional; details: 30 µM
# [4] = target: Sialic acid-binding Ig-like lectin 9 (Homo sapiens) (UniProt Q9Y336); assay: Hs-Siglec9 ALPHAscreen SOP 20170721; details: 10 µM
# Chain of Sialic acid-binding Ig-like lectin 9 (Homo sapiens) (Q9Y336 whole entry): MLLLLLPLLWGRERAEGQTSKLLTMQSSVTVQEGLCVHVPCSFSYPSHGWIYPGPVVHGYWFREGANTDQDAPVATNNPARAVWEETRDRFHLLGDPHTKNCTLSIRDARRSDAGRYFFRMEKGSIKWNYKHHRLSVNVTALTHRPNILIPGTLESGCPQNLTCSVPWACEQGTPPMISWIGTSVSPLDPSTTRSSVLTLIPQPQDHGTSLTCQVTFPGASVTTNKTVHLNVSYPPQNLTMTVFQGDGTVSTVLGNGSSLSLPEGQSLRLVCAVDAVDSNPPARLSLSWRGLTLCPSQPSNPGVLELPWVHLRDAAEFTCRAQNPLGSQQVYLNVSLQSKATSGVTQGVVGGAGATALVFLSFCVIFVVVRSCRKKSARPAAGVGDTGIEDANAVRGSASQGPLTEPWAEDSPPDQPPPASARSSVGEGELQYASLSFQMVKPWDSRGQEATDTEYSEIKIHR
# Trypanosoma cruzi = assay: Trypanosoma cruzi phosphomannomutase and mannose-1-phosphate guanylyltransferase assay; format: functional; details: 10 µM
# [5] = target: T2, Arginase-2, mitochondrial (Homo sapiens) (UniProt P78540); assay: in vitro enzyme assay to detect the production of urea directly proportional to the activity of Arginase II; format: functional; details: 33.3 µM; further: in the data most compounds retested in dose-response had high values
# T2 sequence (whole entry): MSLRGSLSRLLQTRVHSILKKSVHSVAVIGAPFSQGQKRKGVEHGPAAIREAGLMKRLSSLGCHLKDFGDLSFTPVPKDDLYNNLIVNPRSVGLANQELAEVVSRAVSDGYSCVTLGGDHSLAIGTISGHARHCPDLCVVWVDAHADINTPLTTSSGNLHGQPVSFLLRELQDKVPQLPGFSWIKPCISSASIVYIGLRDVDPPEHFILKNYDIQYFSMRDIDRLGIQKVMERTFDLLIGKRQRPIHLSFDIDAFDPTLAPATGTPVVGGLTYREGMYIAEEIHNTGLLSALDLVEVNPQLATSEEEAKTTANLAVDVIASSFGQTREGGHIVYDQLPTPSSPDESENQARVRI
# [6] = target: T3, Proteasome subunit beta (Trypanosoma cruzi) (UniProt O96673); assay: Trypanosoma cruzi proteasome chymotrypsin-like activity (TcProtChymo) assay.; further: in the data most compounds retested in dose-response had high values; format: functional; details: 9.37 µM
# T3 sequence (whole entry): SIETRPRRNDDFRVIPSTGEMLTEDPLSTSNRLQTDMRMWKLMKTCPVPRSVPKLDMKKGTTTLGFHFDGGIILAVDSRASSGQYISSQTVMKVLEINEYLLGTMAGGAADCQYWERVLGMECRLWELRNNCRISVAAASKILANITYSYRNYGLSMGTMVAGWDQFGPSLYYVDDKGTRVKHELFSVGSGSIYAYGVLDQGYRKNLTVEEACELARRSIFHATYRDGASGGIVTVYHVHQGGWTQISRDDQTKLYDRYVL
# Homo sapiens = organism: Homo sapiens; assay: To identify inhibition of the IFN signalling (Jak-Stat) pathway via expression of an eGFP reporter gene under the control of an IFN-stimulated response element (ISRE) containing MxA promoter.; format: functional; details: 30 µM
# [7] = target: T4, Tyrosyl-tRNA synthetase, putative (Trypanosoma cruzi (strain CL Brener)) (UniProt Q4DSP6); assay: Trypanosoma cruzi tyrosyl tRNA synthetase (TcYRS) _High Tyrosine SOP; format: functional; details: 30 µM; further: in the data most compounds retested in dose-response had high values
# T4 sequence (whole entry): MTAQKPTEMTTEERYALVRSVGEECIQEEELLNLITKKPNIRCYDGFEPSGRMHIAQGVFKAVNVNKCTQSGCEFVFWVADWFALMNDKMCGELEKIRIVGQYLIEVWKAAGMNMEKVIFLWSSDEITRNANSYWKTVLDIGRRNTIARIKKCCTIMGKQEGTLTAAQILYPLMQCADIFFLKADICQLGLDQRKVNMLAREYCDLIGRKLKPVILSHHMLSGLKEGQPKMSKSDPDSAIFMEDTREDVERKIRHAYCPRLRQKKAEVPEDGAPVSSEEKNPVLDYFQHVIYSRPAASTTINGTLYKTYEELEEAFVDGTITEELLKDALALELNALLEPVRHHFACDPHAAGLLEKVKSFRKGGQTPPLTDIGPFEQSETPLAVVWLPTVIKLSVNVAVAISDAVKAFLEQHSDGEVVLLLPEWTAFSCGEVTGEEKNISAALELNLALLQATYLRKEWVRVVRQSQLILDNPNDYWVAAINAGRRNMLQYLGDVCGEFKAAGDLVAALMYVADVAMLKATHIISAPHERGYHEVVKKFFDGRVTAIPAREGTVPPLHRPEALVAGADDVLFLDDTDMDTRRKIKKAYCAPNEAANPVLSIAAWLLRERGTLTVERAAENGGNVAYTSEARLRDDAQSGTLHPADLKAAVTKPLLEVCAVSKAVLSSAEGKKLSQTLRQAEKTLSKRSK
# [8] = target: T4, Tyrosyl-tRNA synthetase, putative (Trypanosoma cruzi (strain CL Brener)); assay: Trypanosoma cruzi tyrosyl tRNA synthetase (TcYRS) SOP; format: functional; details: 30 µM
# [9] = target: Chromo domain-containing protein 1 (Saccharomyces cerevisiae (strain ATCC 204508 / S288c) (Baker's yeast)) (UniProt P32657); assay: ScCHD-1 Enzyme Inhibition Assay; format: functional; details: 30 µM; further: in the data most compounds retested in dose-response had high values
# Chain of Chromo domain-containing protein 1 (Saccharomyces cerevisiae (strain ATCC 204508 / S288c) (Baker's yeast)) (P32657 whole entry, the tested form may be a part): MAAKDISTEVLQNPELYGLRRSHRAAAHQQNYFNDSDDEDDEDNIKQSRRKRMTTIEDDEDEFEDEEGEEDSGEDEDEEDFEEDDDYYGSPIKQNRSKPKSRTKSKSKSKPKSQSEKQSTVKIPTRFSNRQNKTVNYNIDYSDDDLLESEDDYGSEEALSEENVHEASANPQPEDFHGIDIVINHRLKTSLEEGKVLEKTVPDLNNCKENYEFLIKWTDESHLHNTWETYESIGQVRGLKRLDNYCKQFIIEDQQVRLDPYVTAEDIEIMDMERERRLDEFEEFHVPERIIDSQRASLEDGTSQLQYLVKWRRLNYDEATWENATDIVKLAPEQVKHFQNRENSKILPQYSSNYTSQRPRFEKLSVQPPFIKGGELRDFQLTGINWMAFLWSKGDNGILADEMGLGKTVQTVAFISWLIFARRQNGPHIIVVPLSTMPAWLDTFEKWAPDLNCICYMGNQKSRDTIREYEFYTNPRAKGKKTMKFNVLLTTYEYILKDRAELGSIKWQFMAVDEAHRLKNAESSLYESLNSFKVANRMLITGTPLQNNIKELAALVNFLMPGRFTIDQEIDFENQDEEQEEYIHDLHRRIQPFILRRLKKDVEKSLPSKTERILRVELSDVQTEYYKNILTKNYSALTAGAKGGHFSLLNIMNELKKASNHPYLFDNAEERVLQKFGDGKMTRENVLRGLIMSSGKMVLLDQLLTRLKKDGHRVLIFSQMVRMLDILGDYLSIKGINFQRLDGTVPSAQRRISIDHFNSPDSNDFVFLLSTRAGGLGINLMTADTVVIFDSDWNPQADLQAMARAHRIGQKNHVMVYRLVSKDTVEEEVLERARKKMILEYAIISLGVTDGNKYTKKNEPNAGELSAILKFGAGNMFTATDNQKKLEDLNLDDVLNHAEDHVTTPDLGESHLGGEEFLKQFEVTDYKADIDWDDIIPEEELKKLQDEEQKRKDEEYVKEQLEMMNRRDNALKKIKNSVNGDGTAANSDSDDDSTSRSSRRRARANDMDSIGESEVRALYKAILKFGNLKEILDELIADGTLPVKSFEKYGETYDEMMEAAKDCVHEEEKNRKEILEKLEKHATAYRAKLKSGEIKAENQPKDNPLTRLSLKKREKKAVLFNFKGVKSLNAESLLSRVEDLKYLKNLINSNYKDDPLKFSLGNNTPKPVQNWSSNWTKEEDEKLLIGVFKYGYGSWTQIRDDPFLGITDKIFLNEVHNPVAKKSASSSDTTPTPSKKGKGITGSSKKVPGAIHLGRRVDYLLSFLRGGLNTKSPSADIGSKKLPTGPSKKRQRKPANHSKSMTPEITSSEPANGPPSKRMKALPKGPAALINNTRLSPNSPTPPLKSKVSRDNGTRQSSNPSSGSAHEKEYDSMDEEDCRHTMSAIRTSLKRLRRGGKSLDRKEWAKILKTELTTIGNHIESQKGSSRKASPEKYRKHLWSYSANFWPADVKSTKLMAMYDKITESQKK
# Chain of Protein translocase subunit SecA (Escherichia coli (strain K12)) (P10408 whole entry): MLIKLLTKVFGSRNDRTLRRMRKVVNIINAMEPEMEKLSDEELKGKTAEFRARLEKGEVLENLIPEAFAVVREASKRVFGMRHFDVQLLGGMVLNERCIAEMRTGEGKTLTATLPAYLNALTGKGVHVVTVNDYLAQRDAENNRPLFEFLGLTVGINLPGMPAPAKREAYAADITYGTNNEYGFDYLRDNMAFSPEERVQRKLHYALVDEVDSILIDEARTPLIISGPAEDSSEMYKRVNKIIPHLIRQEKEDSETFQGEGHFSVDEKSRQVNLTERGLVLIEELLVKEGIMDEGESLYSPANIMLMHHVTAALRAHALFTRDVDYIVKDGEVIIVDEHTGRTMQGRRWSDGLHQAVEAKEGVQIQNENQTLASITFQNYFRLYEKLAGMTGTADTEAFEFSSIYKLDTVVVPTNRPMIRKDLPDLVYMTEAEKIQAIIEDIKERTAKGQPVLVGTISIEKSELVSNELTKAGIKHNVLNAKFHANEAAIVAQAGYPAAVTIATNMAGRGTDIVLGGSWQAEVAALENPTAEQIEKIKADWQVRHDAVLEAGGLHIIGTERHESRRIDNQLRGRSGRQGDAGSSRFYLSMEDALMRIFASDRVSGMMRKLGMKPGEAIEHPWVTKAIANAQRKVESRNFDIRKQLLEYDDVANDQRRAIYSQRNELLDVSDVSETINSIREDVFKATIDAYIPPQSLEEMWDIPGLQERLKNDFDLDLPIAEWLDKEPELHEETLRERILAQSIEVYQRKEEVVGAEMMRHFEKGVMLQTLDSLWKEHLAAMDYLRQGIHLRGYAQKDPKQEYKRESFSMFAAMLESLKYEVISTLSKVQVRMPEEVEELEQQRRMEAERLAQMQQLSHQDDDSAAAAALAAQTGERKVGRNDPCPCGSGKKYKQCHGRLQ
Compound,Percent Effect [1] [%],Percent Effect [2] [%],Percent Effect [3] [%],Percent Effect [4] [%],Percent Effect (Trypanosoma cruzi) [%],Percent Effect [5] [%],Percent Effect [6] [%],Percent Effect (Homo sapiens) [%],Percent Effect [7] [%],Percent Effect [8] [%],Percent Effect [9] [%]
COCCn1cc(C(=O)N2CCCC2c2cccc(F)c2)ccc1=O (configuration not stated),1.54,-5.41,-0.655,0.523,-2.7,2.38,7.07,-0.304,-2.65,-56.1,-2.35
Cc1cnn(CCNCc2csc(-c3ccc(F)cc3)n2)c1,-3.56,-15.8,4.58,5.27,3.19,0.383,1,1.14,1.47,0,5.05
CN(CC1CC1)C(=O)CN(Cc1cccc(O)c1)C1CCC(O)CC1 (configuration not stated),-0.997,-2.7,-5.33,8.92,1.07,24.6,11.1,12,0,1.24,0.446
COc1ccc(F)cc1S(=O)(=O)NCC(c1cccn1C)N(C)C (configuration not stated),-3.57,8.22,-1.87,-2.56,0.196,3.64,11.5,7.4,7.53,20,-6.57
O=C(CCc1cccc(F)c1F)N1CCN(Cc2ccco2)CC1,0.132,2.7,-1.7,9.76,3.48,0.476,10.3,0.925,0.529,-2.44,-2.5
CCOCC1CN(C(=O)c2cscn2)Cc2nnn(CC3CC3)c21 (configuration not stated),-0.829,10.8,1.84,-5.91,0.88,4.14,18.4,-1.13,2.16,7.69,-1.63
COC(=O)c1ccc(N2CCN(CCC#N)C(C)C2)cc1 (configuration not stated),-7.22,10.5,3.82,-3.31,-8.12,-0.36,4.15,5,5.42,3.7,0.577
CNCC(=O)N1CC(c2cc(Nc3ncccn3)nc(C)n2)C1,0.103,10.7,6.11,-7.15,-4.33,-1.63,8.9,13.8,10.6,16.7,-1.56
CN(Cc1ccon1)C(=O)C1CC(=O)N(Cc2ccncc2)C1 (configuration not stated),-6.1,5.41,-1.61,13.8,-0.684,0.248,2.66,14.7,5.38,8.64,-4.6
Cc1cc(C)n(CC2CN(Cc3cscn3)CCO2)n1 (configuration not stated),-2.86,23.7,-2.52,-2.39,2.63,-0.383,27.2,-6.47,7.35,21.9,-11.6
Cc1cc(C)c(CNC(=O)N(C)CC2CCCCO2)c(=O)[nH]1 (configuration not stated),-3.05,7.89,2.98,-2.11,-8.84,3.06,14.2,30.1,4.41,9.76,-2.04
CC(=O)NCCNC(=O)c1sc(-c2ccc(C)cc2C)nc1C,-2.37,10.8,-0.818,-4.19,-7.89,3.51,8.26,10.8,4.95,11,7.83
Cc1cnn(CC(C)NCc2csc(-c3cnn(C)c3)n2)c1 (configuration not stated),-0.0815,19,-6.28,-4.12,-4.41,0.645,20.6,14,7.29,-10.1,-26.4
CN(C)C(=O)CS(=O)(=O)Cc1cc(Cl)c2c(c1)OCCCO2,-5,18.4,2.36,-11.3,-4.2,3.24,6.68,3.48,1.48,-8.64,-7.42
c1coc(-c2nnc(CN3CCCC(CN4CCCCCC4)C3)o2)c1 (configuration not stated),-4.64,7.89,0.651,1.71,8.67,-7.1,-1.25,4.66,5.32,10.4,-3.8
CC(C)c1nc(CN2CCN(CC3CCCO3)CC2)cs1 (configuration not stated),1.19,10.4,-7.85,-14,-1.47,6.95,14.8,17.1,4.76,9.41,-15.6
COCC(=O)N(C)Cc1ccc(Cl)c(Cl)c1,-4.08,-2.63,8.5,7.96,-3.21,-5.92,21.2,10.7,0,2.6,-8.73
CNC(=O)COc1ccc(CNCc2ccc(F)cc2F)cc1,-3.24,6.94,7.47,-14.2,-5.93,-1.32,18.6,6.07,4.21,5.13,-3.63
CC(CCc1ccccc1)NC(=O)Nc1cnn(CC(N)=O)c1 (configuration not stated),-2.21,16.5,-2.88,2.1,-1.74,-4.52,17.8,8.25,3.12,20.2,-26.2
CCn1cc(NC(=O)NCC(c2cccc(F)c2)N(C)C)cn1 (configuration not stated),0.401,13.2,0.674,6.49,-0.752,0.383,4.68,-12.5,11.3,21.9,-5.78
O=C(NCCN1CCCCC1)c1scnc1Cl,-0.516,15.8,7.25,-5.01,-5.7,3.24,13.6,3.91,9.36,16.1,-5.64
Cc1cc(C)n(C2CCCN(C(=O)Cc3csc(C)n3)C2)n1 (configuration not stated),-3.62,0,-2.28,17.5,6.7,1.9,4.34,-6.53,4.43,-3.8,-6.83

# Reference: ChEMBL document CHEMBL3988442, “University of Dundee, Small-Polar-MMV Screening Library” (2021)
